Bead autofluor = flagged as autofluorescent in microsphere protease counterscreen | compound autofluorescence counterscreen, microsphere flow cytometry; stronger effect = higher value | fluorescence intensity (no concentration beside the values) | 360,000 compounds, 3.1% hits | AID 624483; in the data active = fluorescence intensity above about 16000; inconclusive = no clear call, values can overlap the other calls
DUSP3 inh = DUSP3 (human) phosphatase inhibition. P51452. recombinant VHR phosphatase, pNPP absorbance. inhibition, % at 13.3 µM. 290,000 compounds, 0.52% hits. AID 1654; in the data active = inhibition above about 50%
Target sequence (P51452 whole entry, looked up): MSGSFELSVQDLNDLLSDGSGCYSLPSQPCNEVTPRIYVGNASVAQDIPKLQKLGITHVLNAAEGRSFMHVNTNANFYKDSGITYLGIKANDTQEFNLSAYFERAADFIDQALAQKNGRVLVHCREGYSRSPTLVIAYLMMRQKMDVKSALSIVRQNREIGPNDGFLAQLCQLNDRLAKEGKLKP
BoNT-F LC inh = inhibitors of Botulinum neurotoxin F light chain protease; inhibition, % at 10 µM; 360,000 compounds, 0.22% hits; AID 588497; Multiplex microsphere protease cleavage assay, flow cytometry; in the data active = inhibition above about 35%, passing the limit was not always enough; inconclusive = no clear call, values can overlap the other calls; also: plate controls were buffer without enzyme for full effect and enzyme alone for no effect
MazF activator = increases E. coli MazEF RNase cleavage of RNA; activation, % at 20 µM; 350,000 compounds, 0.32% hits; FAM/BHQ RNA-DNA oligo cleavage fluorescence, 5 h; AID 504720; in the data active = activation above about 50%
Target sequence (P0AE70 whole entry, looked up): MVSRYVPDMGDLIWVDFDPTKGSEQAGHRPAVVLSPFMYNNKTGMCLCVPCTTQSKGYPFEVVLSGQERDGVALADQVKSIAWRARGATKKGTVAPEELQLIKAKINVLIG
BoNT A protease = blocks Botulinum neurotoxin A light chain protease; inhibition, % at 10 µM; 360,000 compounds, 0.17% hits; multiplex microsphere protease substrate cleavage, flow cytometry; also: plate controls were buffer without enzyme for full effect and enzyme alone for no effect
Anthrax LF prot = inhibitors of Bacillus anthracis lethal factor protease; AID 588501; 360,000 compounds, 0.12% hits; multiplex microsphere protease cleavage assay, LF; inhibition, % at 10 µM; also: plate controls were buffer without enzyme for full effect and enzyme alone for no effect
The depositor's hits bear a star. Shown are actives, neighbours in structure and some others; about 4.1% of the full set was active somewhere. Rule as the data show it, unless noted: active = inhibition above about 30%; inconclusive = no clear call, values can overlap the other calls; inactive = below that.

O=C1Nc2c(Cl)cc(Cl)cc2C1=O was read as Bead autofluor 3331, BoNT-F LC inh -2, MazF activator 8, BoNT A protease 0 and Anthrax LF prot -5.
Screening CCCCCC(=O)Nc1nc(C)c(-c2csc(Nc3cc(OC)ccc3OC)n2)s1 returned Bead autofluor 4177, DUSP3 inh 51*, BoNT-F LC inh -9, MazF activator -9, BoNT A protease -1 and Anthrax LF prot -6.
C/C=C/C=[N+](\[O-])C(C)/C(=N/O)c1ccc(F)cc1 (stereo not drawn) was read as Bead autofluor 16840*, DUSP3 inh -8, BoNT-F LC inh -5, MazF activator 0, BoNT A protease -2 and Anthrax LF prot 1.
For COc1ccc(OC(=O)COc2cc(C)ccc2C)cc1 the results were DUSP3 inh 16 and MazF activator 1.
CCOC(=O)c1c(NC(=O)COC(=O)c2cccc([N+](=O)[O-])c2)sc(C(=O)N(C)C)c1C was read as Bead autofluor 3990, BoNT-F LC inh -4, MazF activator 9, BoNT A protease 0 and Anthrax LF prot 1.
CCc1c(C(=O)Nc2ccccc2C(N)=O)csc1C was read as Bead autofluor 5342, DUSP3 inh 10, BoNT-F LC inh 13, MazF activator 3, BoNT A protease 3 and Anthrax LF prot 1.
For CCOC(=O)Cn1c(=O)oc2cc(S(=O)(=O)NCCc3ccc(OCC)c(OCC)c3)ccc21 the results were Bead autofluor 22861*, DUSP3 inh 3, BoNT-F LC inh 1, MazF activator -7, BoNT A protease inconclusive and Anthrax LF prot 1.
`Cc1c(C(=O)NCc2cccnc2)oc2ccccc12` gave Bead autofluor 23977*, DUSP3 inh 8, BoNT-F LC inh -3, MazF activator 3, BoNT A protease -1 and Anthrax LF prot -1.
`CCCCOc1ccc(C2C3CN(C(=O)OCC)CC=C3C(C#N)=C(N)C2(C#N)C#N)cc1OC` (stereo not drawn) gave Bead autofluor 23656*, DUSP3 inh -1, BoNT-F LC inh -1, MazF activator -8, BoNT A protease -1 and Anthrax LF prot 1.
`CCC(=O)Nc1ccc2c(c1)nc1n2CCSC1` gave DUSP3 inh 36 and MazF activator 0.
For CCOC(=O)c1c(CN2CCN(CCO)CC2)n(C)c2cc(Br)c(OC)cc12 the results were Bead autofluor 23678*, DUSP3 inh 10, BoNT-F LC inh -2, MazF activator 0, BoNT A protease 0 and Anthrax LF prot -1.
`O=C(Nc1cccc(C(F)(F)F)c1)c1ccc2nc(-c3ccco3)c(-c3ccco3)nc2c1` gave Bead autofluor 3371, DUSP3 inh 7, BoNT-F LC inh -7, MazF activator 9, BoNT A protease 63* and Anthrax LF prot 28.
Screening CC1=CC(c2ccc(Cl)cc2)n2nc(NS(=O)(=O)c3ccc(C)cc3)nc2N1 (stereo not drawn) returned Bead autofluor 23033*, DUSP3 inh 15, BoNT-F LC inh -2, MazF activator 2, BoNT A protease 1 and Anthrax LF prot -2.
Screening CCOc1ccc(-n2c(SCc3nc(-c4cccs4)no3)nnc2-c2ccncc2)cc1 returned Bead autofluor 4628, DUSP3 inh 6, BoNT-F LC inh 33, MazF activator -1, BoNT A protease 5 and Anthrax LF prot -1.
For O=C(CCNC(=O)OCC1c2ccccc2-c2ccccc21)NOCc1ccccc1 the results were Bead autofluor 3727, BoNT-F LC inh 0, MazF activator -1, BoNT A protease 0 and Anthrax LF prot -3.
Screening CCc1nc(SCC(=O)N2CCCC2)c2ccccc2n1 returned Bead autofluor 10605, DUSP3 inh 14, BoNT-F LC inh 0, MazF activator 1, BoNT A protease 1 and Anthrax LF prot 0.
For Cc1cccc(CN2CCN(CC(=O)O)C2=O)c1 the results were Bead autofluor 19589*, DUSP3 inh 12, BoNT-F LC inh -2, MazF activator -3, BoNT A protease -1 and Anthrax LF prot -2.
Screening CN(C(=O)c1cccc(NC(=O)Cc2ccc(NC(=O)C3CCCN(C(=O)c4ccccc4)C3)cc2)c1)C1CCCCC1 (stereo not drawn) returned Bead autofluor 3681, BoNT-F LC inh -2, MazF activator 2, BoNT A protease 0 and Anthrax LF prot -4.
`CN(C)CC#CCC(O)(c1ccccc1)C1CCCC1` (stereo not drawn) gave Bead autofluor 23845*, DUSP3 inh 19, BoNT-F LC inh -3, MazF activator 1, BoNT A protease -1 and Anthrax LF prot 0.
C/C(=N\NC(=O)c1cccnc1)c1ccccc1 was read as Bead autofluor 3276, DUSP3 inh 59*, BoNT-F LC inh -9, MazF activator 4, BoNT A protease -1 and Anthrax LF prot 7.
Screening COc1ccc(C(=O)CSc2nc(N)nc(SC)c2C#N)cc1 returned Bead autofluor 19201*, DUSP3 inh 10, BoNT-F LC inh 10, MazF activator -22, BoNT A protease 6 and Anthrax LF prot -3.
Screening O=C(NNC(=O)c1cnccn1)c1ccc(Cl)c(Cl)c1 returned Bead autofluor 5559, DUSP3 inh 11, BoNT-F LC inh 3, MazF activator 1, BoNT A protease 0 and Anthrax LF prot 1.
For C=CCn1cc(C(=O)NCc2ccco2)c(=O)c2cc(S(=O)(=O)N3CCCCCC3)ccc21 the results were Bead autofluor 16902*, DUSP3 inh 12, BoNT-F LC inh -3, MazF activator -2, BoNT A protease -2 and Anthrax LF prot -8.
Screening CON/C=C(\C=Nc1ccc(C(F)(F)F)cc1)c1ncc(C(F)(F)F)cc1Cl returned Bead autofluor 5846, DUSP3 inh 25, BoNT-F LC inh -3, MazF activator 5, BoNT A protease 0 and Anthrax LF prot -1.
Screening CC1CC(=O)C2=C(C1)OC(N)=C(C#N)C2c1coc2ccccc2c1=O (stereo not drawn) returned Bead autofluor 9395, DUSP3 inh -16, BoNT-F LC inh -2, MazF activator 85*, BoNT A protease 1 and Anthrax LF prot -7.
Cc1ccccc1Nc1nc(N)nc(COC(=O)c2cccn2C)n1 was read as Bead autofluor 9913, DUSP3 inh 7, BoNT-F LC inh 4, MazF activator -7, BoNT A protease 2 and Anthrax LF prot 8.
For CCCC(Oc1ccc(Br)cc1)c1nc2c3cc(OC)c(OC)cc3nc(=S)n2[nH]1 (stereo not drawn) the results were Bead autofluor 2447, DUSP3 inh -5, BoNT-F LC inh -2, MazF activator -4, BoNT A protease 1 and Anthrax LF prot 2.
Cc1ccc(C(=O)c2cc3ccccc3o2)cc1[N+](=O)[O-] was read as Bead autofluor 2619, DUSP3 inh 6, BoNT-F LC inh 0, MazF activator -8, BoNT A protease 1 and Anthrax LF prot -1.

From PubChem BioAssay
